High-throughput results from PubChem BioAssay.
BRCA1 expr up: BRCA1 expression activation | MCF7-BRCA1-FFLuc reporter, luminescence, 48 h; response scale: scaled: vehicle 0%, 10 µM genistein 100% | Potency, µM (doses to about 46.1 µM), hits mostly activators | 1.1% of 380,000 active | AID 624202; also: nearly all actives have a fitted effect of over 80% in size
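Luminescence from a BRCA1-driven firefly luciferase in MCF7 cells was read after 48 h compound exposure at 37 C. Data normalized against DMSO and a 10microM genistein activation control, then curve-fitted across the titration.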
PINK1 modulator: modulators of PINK1 expression | PINK1 immunofluorescence, high-content cytometry, 24 h | Potency, µM (top dose mostly 76.6 µM), actives largely listed as activators | 0.2% of 410,000 active | AID 624263; active = well fitted activation curve with a large enough effect; inconclusive = small, poorly fitted or top-dose-only effect; cell line not stated here; also: nearly all actives have a fitted effect of over 65% in size
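Measures PINK1 amount and localization on or inside mitochondria by immunofluorescence. Stable cells get compounds at 5 concentrations for 24 hours before fixation and staining; CCCP controls included.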
pAkt inh: Akt phosphorylation inhibition; Neuro2A IGF-stimulated pAkt S473 HTRF, 20 min; stronger effect = lower value; activity change, % for hits at 50 µM; 0.32% of 360,000 active; AID 651550; in the data active = activity change below about -80%; inconclusive = mostly about -51% to -80%
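Neuro2A cells in DMEM with 0.5% FBS, overnight at 37 deg C, given compound at single 50 µM final, then IGF (6 nM final) for 20 min at 37 deg C. Lysed; phospho-Akt Ser473 by HTRF after 24 h, 665/615 ratio.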
TCR act: activators of T cell receptors | primary human leukocytes, anti-CD3, IL-2 HTRF, 48 h | Potency, µM (series often up to 9.22 µM), hits mostly activators | 330,000 tested, under 10 active
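48 hr co-incubation of compounds, a-CD3 beads and primary human leukocytes; IL-2 quantified homogeneously by HTRF with anti-IL-2 K and d2 conjugates.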
A number is an active result; - = inactive; ? = inconclusive; . = no result shown. Rows were chosen to be rich in hits. Some 1.5% of all compounds tested hit in one or more screens of this group. Unless noted, calls follow the shape of the dose curve; as a rule, active = well fitted curve in the direction sought with a large enough effect; inconclusive = small, poorly fitted or top-dose-only effect, or another doubt; inactive = no such curve, though single readings can be large; an effect the other way counts as inactive or inconclusive.

SMILES	BRCA1 expr up	PINK1 modulator	pAkt inh	TCR act
COc1cc(NC(=O)c2ccc3snnc3c2)cc(OC)c1	11µM	-	-	-
O=c1oc(-c2cccs2)nc2sc3c(c12)CCCC3	-	-	-	-
O=C(Nc1cccc(NC(=O)c2ccco2)c1)c1ccccc1	-	-	-	-
O=Cc1cnc(N2CCN(c3ccccc3)CC2)s1	-	-	-	-
Cc1cccc(CN2CCN(C(c3ccccc3)c3ccc(Cl)cc3)CC2)c1 (centres undefined)	-	35.5µM	-	-
CC(C)C(O)c1ccc2c(c1)CN(C(=O)c1ccccc1-n1cccn1)CCO2 (centres undefined)	.	-	.	.
COc1ccc2cc(CNc3ccc(C)cc3)c(=O)n(CC(=O)Nc3cccc(Cl)c3C)c2c1	-	-	.	.
Cc1ccc(-c2ccnc(-n3ncc(C(=O)N(C)CC4CCCN(C)C4)c3C)n2)o1 (centres undefined)	.	-	.	.
C/C(=N/OC(=O)C1CC1)c1cc(-c2ccc(Cl)cc2)no1	4µM	-	-	-
Cc1nc(SCc2cccc(Oc3ccccc3)c2)n[nH]1	-	-	-112.4%	-
O=C(CCc1c[nH]c2ccccc12)N1CCC(n2c(C3CCCO3)nc3cc(C(F)(F)F)ccc32)CC1 (centres undefined)	.	-	.	.
CC(=O)c1sc(NC(=O)Cc2c(F)cccc2Cl)nc1C	-	-	-	-
Fc1cccc(CSc2nc3ccncc3[nH]2)c1	?	-	-	-
CC(C)c1ccc(NC(=O)COc2ccccn2)cc1	4µM	-	-	.
COc1cccc(-n2c(SC)nnc2C2CCN(Cc3cccc(OC)c3O)CC2)c1	.	-	.	.
CC(C)c1c(C(=O)NC(c2cccnc2)C(F)(F)F)cnn1-c1nccc(-c2cccs2)n1 (centres undefined)	.	-	.	.
NC(=O)C1CCCN(Cc2ccc3c(c2)CN(Cc2cn[nH]c2-c2ccc(F)cc2)CCO3)C1 (centres undefined)	.	-	.	.
COc1cc(NC(=O)C(C)C)ccc1NC(=O)c1cc2ccccc2o1	8.91µM	-	-	-
CN(Cc1ccco1)c1ncnc2ccc(-c3ccccc3C#N)cc12	.	-	.	.
Cn1c(NC(=O)c2cccc(Cn3cc(Cl)cn3)c2)nc2ccccc21	-	11µM	-	.
CCOC(=O)NC(NC(=S)Nc1ccc(OC)cc1)C(Cl)(Cl)Cl (centres undefined)	-	-	-	-
Cc1nn(-c2ccccc2)c(Cl)c1/C=N/NC(=O)c1ccn[nH]1	?	-	.	-
COC(=O)CSc1nc2cc(OC)ccc2cc1C#N	?	-	-	.
O=C(c1ccccc1-n1cccn1)N1CCOc2ccc(CN3CCOCC3)cc2C1	.	-	.	.
CCOC(=O)c1c(C)nc2sc3c(=O)n(-c4ccc(C(C)=O)cc4)cnc3c2c1-c1ccc(OC)cc1	-	-	-108%	-
SMILES	BRCA1 expr up	PINK1 modulator	pAkt inh	TCR act
Fc1ccc(COc2ccc(-c3nnco3)cc2)c(Cl)c1	8.91µM	-	-	-
COC(=O)c1c(OCc2ccccn2)cc(=O)n2c1CCN(Cc1ccc3c(c1)CCCN3C)CC2	.	-	.	.
N=C1SCC(=O)N1c1nc(-c2ccccc2)cs1	7.9µM	-	-	-
Nc1ccc(Oc2cc(N)cc(Oc3ccccc3)c2)cc1	7.1µM	-	-	-
COc1ccccc1NNC(=O)c1cc(C(C)(C)C)nn1Cc1ccccc1	10µM	-	-	-
COc1cccc(CNC(=O)c2cnn(-c3ncc4c(n3)-c3ccccc3CCC4)c2C)c1OC	.	-	.	.
COc1cc2nc(N3CCOCC3)nc(NC(C)C)c2cc1OC	-	-	.	.
COc1ccc(-c2nnc(-c3ccc(C)cc3)o2)cc1	2.8µM	-	-	-
O=C(Nc1ccc(-n2ccc(C(F)(F)F)n2)cc1)c1cccs1	6.3µM	-	-	-
Cn1c(SCC(=O)c2ccccc2)nnc1-c1cccs1	10µM	-	-	-
COc1ccc(O)c(C(=O)CC(=O)c2ccncc2)c1	5.6µM	-	-	-
CCN(Cc1cccc(S(=O)(=O)O)c1)c1ccc(C(=C2C=CC(=[N+](CC)Cc3cccc(S(=O)(=O)O)c3)C=C2)c2ccc(O)cc2S(=O)(=O)O)cc1	-	-	.	.
CN1CCN(CCC(=O)Nc2ccc(OCc3ccccc3)cc2)CC1	11.2µM	-	-	-
Cc1ccc(C)c(Oc2nnnn2-c2ccccc2)c1	-	-	-115%	-
